The whole screen tested about 310,000 compounds, of which about 1,200 (0.39%) were called active. No rule for the calls is given here. Only a sample is shown. Potency and affinity values are given separately.
What follows are molecules tested against Large T antigen (Simian virus 40) (UniProt P03070) (assay: SV40 large T antigen inhibitors, biochemical (AID 1903)). Details: SV40 large T antigen ATPase/helicase inhibition assay; at 20 µM; stronger effect = higher value.
Chain of Large T antigen (Simian virus 40) (P03070 whole entry, looked up): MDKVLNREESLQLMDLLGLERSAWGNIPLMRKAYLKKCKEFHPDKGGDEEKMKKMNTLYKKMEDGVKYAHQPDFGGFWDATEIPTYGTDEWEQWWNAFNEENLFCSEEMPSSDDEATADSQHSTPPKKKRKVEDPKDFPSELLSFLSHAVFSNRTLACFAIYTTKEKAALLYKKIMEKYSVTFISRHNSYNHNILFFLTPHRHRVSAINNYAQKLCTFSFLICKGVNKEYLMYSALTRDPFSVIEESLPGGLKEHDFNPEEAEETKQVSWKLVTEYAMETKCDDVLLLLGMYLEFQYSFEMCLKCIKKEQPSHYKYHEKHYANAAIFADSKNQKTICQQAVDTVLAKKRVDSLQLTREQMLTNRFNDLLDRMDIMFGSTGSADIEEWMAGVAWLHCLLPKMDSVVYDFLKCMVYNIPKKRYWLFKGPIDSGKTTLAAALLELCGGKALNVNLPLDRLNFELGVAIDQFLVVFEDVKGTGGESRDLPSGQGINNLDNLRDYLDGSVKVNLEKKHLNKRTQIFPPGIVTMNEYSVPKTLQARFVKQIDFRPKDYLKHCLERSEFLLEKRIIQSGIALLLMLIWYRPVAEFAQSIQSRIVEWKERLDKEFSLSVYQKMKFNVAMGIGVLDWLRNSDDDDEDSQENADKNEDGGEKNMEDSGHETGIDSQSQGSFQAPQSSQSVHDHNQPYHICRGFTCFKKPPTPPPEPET

inhibition, inactive:
CC(CC(=O)NC(C)c1ccc2c(c1)OCCO2)c1ccccc1 (stereo not given) 7.67%
O=S(=O)(c1ccccc1OC(F)(F)F)N1CCN(c2ccnc3cc(Cl)ccc23)CC1 4.46%
Cc1nc(=O)c(-c2ccccc2)c(C)n1Cc1ccccc1 1.9%
O=C(COc1ccccc1[N+](=O)[O-])N/N=C/c1ccncc1 25.8%
O=C(COc1ccccc1[N+](=O)[O-])N/N=C/c1ccc(O)c([N+](=O)[O-])c1 7.71%
CCc1cc2c(Nc3ccccc3O)nc(C)nc2s1 9.83%
Cc1cc2c(Nc3cccc(O)c3)ncnc2s1 26.2%
CCc1cc2c(NCc3ccccc3)nc(C)nc2s1 17.6%
Cc1cc2c(Nc3ccccc3)ncnc2s1 -2.89%
O=C(OCc1nnc(-c2ccccc2)o1)c1ccc(CO)cc1 3.3%
CCO[C@H]1OC(C(=O)NCc2nc3ccccc3[nH]2)=C[C@@H](c2ccccc2)[C@@H]1CCCO 1.96%
CCOc1ccc(C(=O)OCC(=O)c2c(N)n(C)c(=O)n(C)c2=O)cc1OCC 1.22%
COc1ccc(C(=O)OCC(=O)c2c(N)n(C)c(=O)n(C)c2=O)cc1OC -4.08%
O=C(NC(=S)Nc1ccc(S(=O)(=O)N2CCCCC2)cc1)c1ccc(Cl)cc1 1.56%
COC(=O)c1ccc(CN2C(=O)c3ccccc3C2=O)o1 10.1%
CSc1nc(-c2ccccc2)nc(NC(=O)c2ccccc2)c1C(C)=O 5.31%
COC(=O)C1=C[C@@H](C(=O)OC)[C@@H]2C3=C(C(=O)[C@]2(CC(C)C)NC(=O)c2ccccc2)[C@H](C)n2c(=O)n(-c4ccccc4)c(=O)n2[C@@H]3C1 19.3%
C/C(=N\NC(=O)c1nnn(-c2nonc2N)c1-c1cccs1)c1cccnc1 -7.39%
CN1C(=O)N(C)c2cccc3cccc1c23 21.8%
CC1N(C)c2cccc3cccc(c23)N1C 32.1%
OC(COCc1ccc2c(c1)OCO2)CN1CCCCC1 (stereo not given) 4.66%
COc1ccc(S(=O)(=O)NNC(=O)Cc2csc(C)n2)cc1[N+](=O)[O-] 10.2%
CCN1CCN(c2cc(C)c3cc(NC(=O)Cc4ccc(OC)c(OC)c4)ccc3n2)CC1 2.02%
CC1C(=O)OC(c2ccc(Br)cc2)C(C)(C)C1=O (stereo not given) 29.1%
CCOc1ccc2c(c1)C(c1ccccc1)=NNC(c1ccccc1)=N2 4.86%
Cc1cc(C)n2c(SCC(=O)Nc3ccc(F)cc3)nnc2n1 8.2%
O=C(CSc1nc2c(c(=O)[nH]1)CCC2)Nc1ccc(F)cc1 22%
CC(C)c1ccc(NC(=O)CSc2nc3c(c(=O)[nH]2)CCC3)cc1 10.4%
CCN(CC)c1ccc(NC(=O)CSc2nc(C)cc(=O)[nH]2)cc1 35.5%
CCN(c1ccc(NC(=O)CSc2nnc3nc(C)cc(C)n23)cc1)C(C)C 36%
CC(=O)Nc1ccc(NC(=O)CSc2nc3nc(C)cc(C)c3c(=O)[nH]2)cc1 9.68%
Cc1cc(C)c2c(=O)[nH]c(SCC(=O)Nc3ccc(N(C)C)cc3)nc2n1 31.4%
CCc1nc(SCC(=O)Nc2ccc(N(C)C)cc2)c2ccccc2n1 18.1%
Cc1ccc([N+](=O)[O-])cc1NC1CC(O)C(CO)O1 (stereo not given) 3.41%
CN(C)CCN(C(=O)c1ccc(S(=O)(=O)N2CCc3ccccc32)cc1)c1nc2ccc(F)cc2s1 14.4%
Cc1ccc(S(=O)(=O)/C(C#N)=C/c2c(N3CC(C)OC(C)C3)nc3c(C)cccn3c2=O)cc1 (stereo not given) 23.9%
COc1cc2c(cc1OC)CN(C(=O)/C=C/c1cc(OC)c(OC)c(OC)c1)CC2 7.46%
O=C(N/N=C/c1ccc(OC(=O)c2ccco2)cc1)c1ccncc1 15.9%
O=C(N/N=C\c1ccc(OC(=O)c2ccco2)cc1)c1ccc(Cl)cc1 11.3%
C=CCc1ccccc1OCC(O)Cn1ccnc1C (stereo not given) 10.2%
CC(C)c1cc(=O)oc2c3c4c(cc12)CCCN4CCC3 4.43%
O=c1ccc2cc3c4c(c2o1)CCCN4CCC3 3.45%
CCc1ccc(NC(=O)[C@H](NC(=O)[C@@H]2Cc3ccccc3CN2)c2ccccc2)cc1 7.36%
CCCc1c(C(=O)N/N=C/C(C)=C/c2ccccc2)nnn1-c1nonc1N 15.4%
O=C(Cn1nnc(-c2ccc(NC(=O)c3ccccc3F)cc2)n1)NCc1ccc(F)cc1 16.3%
CCc1nnc(NC(=O)Cn2c(=O)oc3ccccc32)s1 1.21%
CCCc1nnc(NC(=O)Cn2c(=O)oc3ccccc32)s1 3.95%
N/C(=N\NS(=O)(=O)c1ccccc1)c1ccccn1 16.4%
Cc1nnc(NC(=O)CSc2nnc(C)n2Cc2ccccc2)s1 -83.7%
COc1ccc(OC(=O)Nc2ccc([N+](=O)[O-])cc2OC)cc1 0.1%
COC(=O)Nc1ccc([N+](=O)[O-])cc1OC 3%
Oc1cccc(/C=N/Nc2ncnc3c2ncn3Cc2ccccc2)c1 10.2%
COc1cccc(/C=N/Nc2ncnc3c2ncn3Cc2ccccc2)c1O 18.1%
CCc1nn(CC(=O)N2CCC(C(N)=O)CC2)c(=O)c2cc3occc3n12 5.76%
CCCCC(=O)N1C/C=C\[C@H](c2ccc(OC)cc2)N(Cc2ccc(F)cc2)C(=O)[C@@H]1C -1.49%
Cc1c(C(=O)OCC(=O)NCc2ccccc2)oc2ccccc12 13.4%
COC(=O)c1ccccc1NC(=O)c1cnn2c(C)cc(C)nc12 -5.22%
O=C(O)c1ccc(-n2c(/C=C/c3ccccc3)nc3ccccc3c2=O)cc1 13.9%
CCn1c(/C=C/c2ccc(O)cc2)nc2ccccc2c1=O 26.9%
COc1ccc(/C=C/c2nc3ccccc3c(=O)n2-c2cccc(C(=O)O)c2)cc1 12.5%
CCn1c(/C=C/c2cc(Br)ccc2O)nc2ccccc2c1=O 27%
CC(C)c1ccc(NC(=O)CSc2nc(-c3ccccc3F)nc3nc[nH]c23)cc1 3.55%
CCOc1ccc(CCNC(=O)CCC(=O)Nc2ccc3nc(N4CCN(C)CC4)cc(C)c3c2)cc1OCC 2.93%
O=C(CCl)N1c2ccccc2CCc2ccccc21 8.1%
O=C(CN1CCCCC1)N1c2ccccc2CCc2ccccc21 0.59%
Cc1cc(NS(=O)(=O)Cc2ccccc2)no1 3.2%
CCCN(C(=O)c1ccc(N(C)S(=O)(=O)c2ccc(C)cc2)cc1)C1CCS(=O)(=O)C1 (stereo not given) 11%
Cc1ccc(C)c(NS(=O)(=O)c2ccc(OCC(=O)N3CCOCC3)cc2)c1 4.78%
COc1cc(C(=S)N2CCCCC2)ccc1O 29.3%
COc1cc(C(=O)OCCN2CCCCC2)ccc1O 29.6%
O=C(NCCOc1ccccc1)C1CCC(=O)N(CCc2ccccn2)C1 (stereo not given) 5.44%
CN(C)c1ccc(C2/C(=C(/O)c3ccc(Br)cc3)C(=O)C(=O)N2C)cc1 (stereo not given) 8.15%
CC(C)C[C@H](NC(=O)[C@@H]1Cc2c([nH]c3ccccc23)C2c3ccccc3C(=O)N21)C(=O)NCC1CCCO1 (stereo not given in full) 8.64%
O=C1OCC/C1=C\c1ccccc1 6.44%
Cc1ccc(/C=C2\CCOC2=O)cc1 10.9%
CC(NC(=O)c1cc(S(=O)(=O)N2CCCC2)cn1C)c1ccccc1 (stereo not given) 5.41%
CN1C(C(=O)NCCc2cccs2)CC2Cn3c(nc4ccccc43)C21 (stereo not given) 21.1%
Nc1[nH]nc2nc3ccccc3cc12 36%
Cc1cc2cc3c(=O)[nH]c(=O)[nH]c3nc2cc1C -1.5%
Cc1ccc2cc3c(N)c4c(C)ccc(C)c4nc3nc2c1 1.71%
CCc1ccc2nc3nc(C)cc(C)c3c(N)c2c1 17.6%
CCc1ccc2nc(N)sc2c1 9.15%
CC1(C)Cc2nc3n[nH]c(N)c3cc2CO1 -1.93%
CCn1cc(CNC(=O)c2cc(-c3ccccc3OC)nc3ccccc23)c(C)n1 4.15%
O=C(c1ccc(Cl)cc1)c1oc2ccccc2c1CS(=O)(=O)c1ccccc1 1.36%
c1ccc(Oc2ccc3ccccc3n2)cc1 7.16%
COc1ccc(N(CC(=O)N2CCOCC2)S(C)(=O)=O)cc1OC 4.22%
CCCCn1c(=O)[nH]c(=O)c2c(C(=O)OCC)cc(-c3cccs3)nc21 4.89%
Cc1cc(NC(=O)c2cc(C(C)C)on2)nn1Cc1ccc(Cl)cc1 -0.65%
COC(=O)c1[nH]c2cccc(OC)c2c1NC(=O)CCN1CCSCC1 2.77%
CCN(CC)C(=O)C1CCC(CNS(=O)(=O)c2cccc3nsnc23)CC1 (stereo not given) 5.44%
COc1ccccc1C(=O)NCCC(=O)Nc1nc2ccccc2[nH]1 10.6%
CCCCN1C(=O)/C(=C(/C#N)C(=O)N2CCCC2)c2ccccc21 7.04%
CCOC(=O)/C(C#N)=C1/C(=O)N(Cc2ccccc2)c2ccccc21 11%
O=C(CN1C(=O)C2CCCCC2C1=O)Nc1nc(-c2ccc(F)cc2)cs1 (stereo not given) 12.1%
